Data reported in PubChem BioAssay (EPA / NIEHS).
Calls of active or inactive are those of the source. How the source made its calls: active means hit-call score of the fitted dose curve at least 0.9, where 1 is the maximum; inactive means score below 0.9.

Experiments:
[1] = ATG_M_61_CIS: Attagene CIS-FACTORIAL HepG2 Assay for M61 Transcription Factor (Internal Marker) (AID 2282937); settings: HepG2 Attagene CIS-FACTORIAL M61 internal marker reporter; actives raise or lower the signal
How it was run: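 HepG2 cells transiently transfected with cis-element-driven multiple reporter transcription units, dosed for 24 h. Reporter mRNA measured by RT-PCR, 6-FAM primer-extension labelling, HpaI digestion and capillary electrophoresis; bidirectional fit versus DMSO baseline.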

[2] = ATG_EGR_CIS: Attagene CIS-FACTORIAL HepG2 Assay for human Early Growth Response 1 (EGR1) (AID 2282938); settings: HepG2 Attagene CIS-FACTORIAL EGR reporter mRNA; actives raise or lower the signal
How it was run: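 HepG2 cells transiently transfected with cis-promoter-driven multiplexed reporter transcription units; reporter mRNA measured 24 h after compound dosing by RT-PCR, 6-FAM primer extension, HpaI digestion and capillary electrophoresis. Bidirectional fit versus DMSO baseline.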

[3] = ATG_M_19_CIS: Attagene CIS-FACTORIAL HepG2 Assay for M19 Transcription Factor (Internal Marker) (AID 2282939); settings: HepG2 Attagene CIS-FACTORIAL M19 internal marker reporter; actives raise or lower the signal
How it was run: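 Signals come from fluorescence of labelled reporter-specific PCR fragments resolved by capillary electrophoresis, following 24 h treatment of HepG2 cells transfected with cis-promoter reporter units; activity was fitted in both directions relative to DMSO.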

[4] = ATG_ERE_CIS: Attagene CIS-FACTORIAL HepG2 Assay for Estrogen Response Element (ERE) (AID 2282940); settings: HepG2 ERE cis-reporter, Attagene RNA transcript; actives raise or lower the signal
How it was run: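 Fluorescence of capillary-separated, FAM-labelled reporter cDNA fragments indicates reporter mRNA levels in HepG2 cells exposed to chemicals for 24 h. Transient transfection with cis-regulated units; data fitted in both directions against DMSO.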

[5] = ATG_Ets_CIS: Attagene CIS-FACTORIAL HepG2 Assay for human Erythroblast Transformation Specific (ETS) (AID 2282941); settings: HepG2 ETS cis-reporter transcription, actives raise or lower the signal
How it was run: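 Multiplexed reporter transcript profiling: HepG2, 24 h treatment, total RNA to cDNA, PCR, 6-FAM labelling, HpaI cut, capillary electrophoresis. Gain- or loss-of-signal fitted against DMSO.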

[6] = molecular target: Hepatocyte nuclear factor 3-beta (Homo sapiens) (UniProt Q9Y261); assay: ATG_FoxA2_CIS: Attagene CIS-FACTORIAL HepG2 Assay for human Forkhead box A2 (FOXA2) (AID 2282942); settings: HepG2 cis-reporter transcription factor activity, 24 h; actives raise or lower the signal
Chain of Hepatocyte nuclear factor 3-beta (Homo sapiens) (Q9Y261 whole entry, looked up): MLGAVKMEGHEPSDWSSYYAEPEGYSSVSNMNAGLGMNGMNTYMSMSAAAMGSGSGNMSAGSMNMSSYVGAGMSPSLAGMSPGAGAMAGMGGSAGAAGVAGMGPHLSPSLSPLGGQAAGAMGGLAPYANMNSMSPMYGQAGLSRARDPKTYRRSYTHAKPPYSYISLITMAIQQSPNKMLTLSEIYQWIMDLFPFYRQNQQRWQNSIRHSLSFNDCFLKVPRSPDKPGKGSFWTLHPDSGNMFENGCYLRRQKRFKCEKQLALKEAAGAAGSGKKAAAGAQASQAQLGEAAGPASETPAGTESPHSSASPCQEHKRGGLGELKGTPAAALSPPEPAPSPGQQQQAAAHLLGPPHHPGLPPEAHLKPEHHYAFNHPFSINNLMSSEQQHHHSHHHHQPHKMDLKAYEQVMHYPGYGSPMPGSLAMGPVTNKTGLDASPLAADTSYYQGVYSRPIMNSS
How it was run: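 HepG2 cells transiently transfected with multiple cis-regulated reporter transcription units, dosed for 24 h. Reporter mRNA measured by RT-PCR, 6-FAM labelling, HpaI digestion and capillary electrophoresis; bidirectional fitting against DMSO baseline.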

[7] = ATG_FoxO_CIS: Attagene CIS-FACTORIAL HepG2 Assay for human Forkhead box O (FoxO) (AID 2282943); settings: HepG2 Attagene cis-reporter, FoxO element, mRNA; actives raise or lower the signal
How it was run: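 HepG2 cells transiently transfected with cis-promoter-driven multiple reporter transcription units; 24 h after chemical dosing, reporter mRNA quantified by RT-PCR, fluorescent primer extension, HpaI digestion and capillary electrophoresis. Bidirectional fitting versus DMSO baseline.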

[8] = ATG_GLI_CIS: Attagene CIS-FACTORIAL HepG2 Assay for human Zinc Finger Protein GLI1 (AID 2282945); settings: HepG2, Attagene cis-factorial reporter mRNA, GLI element; actives raise or lower the signal
How it was run: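 HepG2 cells transiently transfected with cis-promoter multiplexed reporter units report endogenous transcription factor activity. After 24 h chemical exposure, reporter mRNA was quantified by RT-PCR, 6-FAM labelling, HpaI digestion and capillary electrophoresis, with bidirectional fitting against DMSO.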

[9] = ATG_GATA_CIS: Attagene CIS-FACTORIAL HepG2 Assay for human GATA Binding Protein (AID 2282944); settings: HepG2 GATA cis-element reporter, Attagene multiplex mRNA; actives raise or lower the signal
How it was run: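 After transfecting HepG2 cells with multiple cis-regulated reporter units, chemicals are dosed for 24 h; isolated RNA undergoes RT-PCR and fluorescent labeling before capillary electrophoresis, with activity expressed against DMSO.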

[10] = ATG_E_Box_CIS: Attagene CIS-FACTORIAL HepG2 Assay for human Enhancer Box (E-box) (AID 2282936); settings: HepG2 E-box cis-reporter transcription, actives raise or lower the signal
How it was run: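 Measured 24 h post-dosing in HepG2 cells transfected with multiple cis-regulated reporter units, signal being reporter mRNA induction detected by fluorescent RT-PCR with capillary electrophoresis; gain or loss fitted against DMSO.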

Measured: AC50

Nc1ccc(N=Nc2ccccc2)cc1
active: [2] 50.6 µM | [4] 27 µM
inactive: [1] | [3] | [5] | [6] | [7] | [8]

Brc1ccc(Oc2ccccc2)cc1
inactive: [1] | [2] | [3] | [5] | [6] | [7] | [8]
active: [4] 50.8 µM

c1ccc2c(c1)-c1cccc3cccc-2c13
inactive: [1] | [2] | [5] | [6] | [7] | [9] | [8]
active: [3] 0.00801 µM

O=C1CCCO1
inactive: [10] | [1] | [2] | [5] | [6] | [7] | [8]

CCOc1cccc(C2(N3CCN(c4ccccc4)CC3)CCC(C)CC2)c1 (centres undefined)
inactive: [10] | [1] | [2] | [4] | [5] | [6] | [7] | [8]

OCCOCCO
inactive: [10] | [1] | [2] | [4] | [5] | [6] | [7] | [8]

Cc1cc(N=Nc2ccccc2C)ccc1N
active: [2] 21.6 µM | [6] 15.7 µM
inactive: [10] | [1] | [5] | [7] | [8]

CN(C)c1ccc(C(=O)c2ccc(N(C)C)cc2)cc1
inactive: [1] | [2] | [3] | [5] | [6] | [7] | [9] | [8]

O=[N+]([O-])c1ccc(Oc2ccc(Cl)cc2Cl)cc1
inactive: [1] | [3] | [5] | [6] | [7] | [9] | [8]
active: [2] 28.3 µM

Cc1ccc(N=C=O)cc1N=C=O
inactive: [10] | [1] | [2] | [5] | [6] | [7] | [8]

c1ccc2c(c1)oc1ccccc12
inactive: [10] | [1] | [2] | [5] | [6] | [7] | [8]
